Reference: PubChem BioAssay AID1159580 (chemical genetic matrix, 2015)
Values joined by “and” are separate entries in the source; they are usually repeats but may differ in a detail not shown here. Equal entries are not always repeated. The campaign covered roughly 5,500 compounds. About 2,000 (36%) were called active. Inconclusive results (about 18%) are left out. Cut-off read from the data, not from the text of the source: active = normalized growth mostly below about 0.91 (no sharp cut-off); inconclusive = no clear call, values can overlap the other calls; inactive = mostly above about 0.92. Some of the results follow.

Test: chemical genetic growth profiling, strain panel (AID 1159580);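 note: tested at 20 µM; growth read once vehicle control cultures reached saturation at 30 °C; 1 = growth at the plate median or of vehicle wells; lower values mean less growth of the strain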
Settings: growth OD

Measured: normalized growth

CCC1(C)CC(=O)NC1=O (stereo unspecified)
inactive: S. cerevisiae deletion strains, locus YJR075W, strain HOC1, hits give low values 1.01 | S. cerevisiae deletion strains, locus YKL009W, strain mrt4, hits give low values 1.03 | S. cerevisiae deletion strains, locus YKL068W, hits give low values 1.01 | S. cerevisiae deletion strains, locus YKL085W, strain MDH1 (second series), hits give low values 1.01 | S. cerevisiae deletion strains, locus YKL085W, strain MDH1, hits give low values 1.01 | S. cerevisiae deletion strains, locus YKL160W, strain elf1, hits give low values 0.992 | S. cerevisiae deletion strains, locus YKL190W, strain CNB1, hits give low values 1.02 | S. cerevisiae deletion strains, locus YKR001C, strain vps1, hits give low values 1.01 | S. cerevisiae deletion strains, locus YKR026C, strain gcn3, hits give low values 0.979 | S. cerevisiae deletion strains, locus YKR091W, strain srl3, hits give low values 0.972 | S. cerevisiae deletion strains, locus YLL001W, strain dnm1, hits give low values 0.967 | S. cerevisiae deletion strains, locus YLL026W, hits give low values 0.98 | S. cerevisiae deletion strains, locus YLL041C, strain sdh2, hits give low values 0.995 | S. cerevisiae deletion strains, locus YLR027C, strain aat2, hits give low values 0.975 | S. cerevisiae deletion strains, locus YLR039C, strain RIC1, hits give low values 1.03 | S. cerevisiae deletion strains, locus YLR058C, strain SHM2, hits give low values 1.02 | S. cerevisiae deletion strains, locus YLR102C, strain apc9, hits give low values 1.01 | S. cerevisiae deletion strains, locus YLR113W, strain HOG1, hits give low values 0.966 | S. cerevisiae deletion strains, locus YLR221C, strain rsa3, hits give low values 0.987 | S. cerevisiae deletion strains, locus YLR258W, strain gsy2, hits give low values 0.968 | S. cerevisiae deletion strains, locus YLR262C, strain YPT6 (second series), hits give low values 0.977 | S. cerevisiae deletion strains, locus YLR262C, strain YPT6, hits give low values 1.04 | S. cerevisiae deletion strains, locus YLR268W, strain sec22, hits give low values 1.02 | S. cerevisiae deletion strains, locus YLR320W, strain mms22, hits give low values 0.978 | S. cerevisiae deletion strains, locus YLR330W, strain CHS5, hits give low values 1.01 | S. cerevisiae deletion strains, locus YLR342W, strain FKS1 (second series), hits give low values 1.02 | S. cerevisiae deletion strains, locus YLR342W, strain FKS1, hits give low values 0.988 | S. cerevisiae deletion strains, locus YLR357W, strain rsc2, hits give low values 0.965 | S. cerevisiae deletion strains, locus YLR370C, strain arc18, hits give low values 0.981 | S. cerevisiae deletion strains, locus YLR371W, strain rom2, hits give low values 1.02 | S. cerevisiae deletion strains, locus YLR384C, strain iki3, hits give low values 0.969 | S. cerevisiae deletion strains, locus YLR418C, strain cdc73, hits give low values 1.02 | S. cerevisiae deletion strains, locus YML016C, strain PPZ1, hits give low values 1.01 | S. cerevisiae deletion strains, locus YML032C, strain rad52, hits give low values 1.01 | S. cerevisiae deletion strains, locus YML120C, strain ndi1, hits give low values 0.977 | S. cerevisiae deletion strains, locus YML124C, strain tub3, hits give low values 1.02 | S. cerevisiae deletion strains, locus YMR058W, strain fet3, hits give low values 0.969 | S. cerevisiae deletion strains, locus YMR078C, strain ctf18, hits give low values 1.02 | S. cerevisiae deletion strains, locus YMR125W, strain sto1, hits give low values 0.97 | S. cerevisiae deletion strains, locus YMR129W, hits give low values 0.979 | S. cerevisiae deletion strains, locus YMR205C, strain PFK2, hits give low values 0.992 | S. cerevisiae deletion strains, locus YMR223W, strain ubp8, hits give low values 1.02 | S. cerevisiae deletion strains, locus YMR231W, strain pep5, hits give low values 0.983 | S. cerevisiae deletion strains, locus YMR263W, strain SAP30, hits give low values 1.01 | S. cerevisiae deletion strains, locus YMR307W, strain GAS1, hits give low values 1.04 | S. cerevisiae deletion strains, locus YNL067W, strain RPL9B, hits give low values 1.01 | S. cerevisiae deletion strains, locus YNL071W, strain lat1, hits give low values 0.96 | S. cerevisiae deletion strains, locus YNL128W, strain TEP1, hits give low values 1.04 | S. cerevisiae deletion strains, locus YNL153C, strain GIM3, hits give low values 1.01 | S. cerevisiae deletion strains, locus YNL175C, strain NOP13, hits give low values 0.993 | S. cerevisiae deletion strains, locus YNL183C, strain NPR1, hits give low values 0.906 | S. cerevisiae deletion strains, locus YNL197C, strain WHI3, hits give low values 0.999 | S. cerevisiae deletion strains, locus YNL209W, strain ssb2, hits give low values 0.969 | S. cerevisiae deletion strains, locus YNL224C, strain SQS1, hits give low values 0.975 | S. cerevisiae deletion strains, locus YNL233W, strain BNI4, hits give low values 1 | S. cerevisiae deletion strains, locus YNL248C, strain rpa49, hits give low values 0.993 | S. cerevisiae deletion strains, locus YNL250W, strain rad50, hits give low values 1.01 | S. cerevisiae deletion strains, locus YNL271C, strain bni1, hits give low values 1.03 | S. cerevisiae deletion strains, locus YNL298W, strain CLA4, hits give low values 1.02 | S. cerevisiae deletion strains, locus YNL307C, strain MCK1, hits give low values 1.02 | S. cerevisiae deletion strains, locus YNL322C, strain KRE1 (second series), hits give low values 0.982 | S. cerevisiae deletion strains, locus YNL322C, strain KRE1, hits give low values 1.01 and 1.02 | S. cerevisiae deletion strains, locus YNR049C, strain mso1, hits give low values 0.969 | S. cerevisiae deletion strains, locus YNR052C, strain pop2, hits give low values 1.02 | S. cerevisiae deletion strains, locus YOL006C, strain TOP1, hits give low values 0.992 | S. cerevisiae deletion strains, locus YOL012C, strain htz1 0.885 | S. cerevisiae deletion strains, locus YOL147C, strain pex11, hits give low values 1.01 | S. cerevisiae deletion strains, locus YOR001W, strain rrp6, hits give low values 0.98 | S. cerevisiae deletion strains, locus YOR061W, strain CKA2, hits give low values 1.01 | S. cerevisiae deletion strains, locus YOR069W, strain VPS5, hits give low values 1.01 | S. cerevisiae deletion strains, locus YOR070C, strain gyp1, hits give low values 1.01 | S. cerevisiae deletion strains, locus YOR080W, strain dia2, hits give low values 0.976 | S. cerevisiae deletion strains, locus YOR083W, strain WHI5 (second series), hits give low values 1 | S. cerevisiae deletion strains, locus YOR083W, strain WHI5, hits give low values 0.976 | S. cerevisiae deletion strains, locus YOR106W, strain vam3, hits give low values 0.959 | S. cerevisiae deletion strains, locus YOR136W, strain idh2, hits give low values 1.02 | S. cerevisiae deletion strains, locus YOR144C, strain elg1, hits give low values 1.01 | S. cerevisiae deletion strains, locus YOR184W, strain ser1, hits give low values 1.01 | S. cerevisiae deletion strains, locus YOR231W, strain MKK1, hits give low values 0.977 | S. cerevisiae deletion strains, locus YOR265W, strain rbl2, hits give low values 0.978 | S. cerevisiae deletion strains, locus YOR270C, strain vph1, hits give low values 0.984 | S. cerevisiae deletion strains, locus YOR290C, strain snf2, hits give low values 0.963 | S. cerevisiae deletion strains, locus YOR316C, strain cot1, hits give low values 1.02 | S. cerevisiae deletion strains, locus YPL051W, strain arl3, hits give low values 0.987 | S. cerevisiae deletion strains, locus YPL055C, strain LGE1, hits give low values 0.988 and 1.06 | S. cerevisiae deletion strains, locus YPL078C, strain atp4, hits give low values 0.97 | S. cerevisiae deletion strains, locus YPL106C, strain sse1, hits give low values 1.01 | S. cerevisiae deletion strains, locus YPL240C, strain hsp82, hits give low values 0.973 | S. cerevisiae deletion strains, locus YPL241C, strain CIN2, hits give low values 1.01 | S. cerevisiae deletion strains, locus YPL256C, strain CLN2, hits give low values 0.956 | S. cerevisiae deletion strains, locus YPR119W, strain clb2, hits give low values 1.01 | S. cerevisiae deletion strains, locus YPR141C, strain kar3, hits give low values 1.02 | S. cerevisiae deletion strains, locus YPR163C, strain tif3, hits give low values 1.02 | S. cerevisiae deletion strains, locus YPR167C, strain met16, hits give low values 1.02 | S. cerevisiae deletion strains, strain wtn01, hits give low values 1.02 | S. cerevisiae strains, strain wild type, hits give low values 1.01
